PubChem BioAssay AID624126 (The Scripps Research Institute Molecular Screening Center, 2012)
Hit rate of the full screen: of about 360,000 compounds, about 1,400 (0.39%) were called active. The entries come from a sample that favours actives as a whole. Unmarked numbers belong to inactive results.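 How the source made its calls: active means activation above its plate's cutoff, the mean activation of sample wells plus 3 SD; inactive means the rest.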

molecular target: Muscarinic acetylcholine receptor M4 (Homo sapiens) (UniProt P08173); assay: CHRM4 PAMs potentiating acetylcholine calcium signal – CHO-K1 cells, Fluo-8 calcium fluorescence, primary screen (AID 624126); settings: CHO-K1 hM4/Gqi5, Fluo-8 calcium fluorescence, ACh EC20; at 3 µM; active compounds read high; 0% = ACh EC20, 100% = maximal ACh
Sequence (P08173 whole entry, looked up): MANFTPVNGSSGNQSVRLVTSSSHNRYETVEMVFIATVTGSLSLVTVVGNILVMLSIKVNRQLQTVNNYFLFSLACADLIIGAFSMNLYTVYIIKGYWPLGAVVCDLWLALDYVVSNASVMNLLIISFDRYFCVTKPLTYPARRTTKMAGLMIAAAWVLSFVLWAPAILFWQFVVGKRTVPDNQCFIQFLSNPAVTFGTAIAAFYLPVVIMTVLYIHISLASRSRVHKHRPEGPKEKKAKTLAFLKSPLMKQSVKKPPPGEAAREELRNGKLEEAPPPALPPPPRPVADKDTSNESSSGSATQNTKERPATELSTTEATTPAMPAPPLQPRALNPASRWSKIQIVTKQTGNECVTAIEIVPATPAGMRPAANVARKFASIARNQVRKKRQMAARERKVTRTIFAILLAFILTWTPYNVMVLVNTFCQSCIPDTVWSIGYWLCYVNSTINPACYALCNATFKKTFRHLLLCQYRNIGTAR

| Structure (SMILES) | activation |
| --- | --- |
| O=c1c2ccccc2nc2n1C1(CCCCC1)Cc1ccccc1-2 | 21.2% (active) |
| Cc1ccccc1C(=O)NNC(=O)CN1C(=O)c2ccccc2C1=O | 9.49% |
| CC[C@]1(O)CC2CN(CCc3c([nH]c4ccccc34)[C@@](C(=O)OC)(c3cc4c(cc3OC)N(C=O)[C@H]3[C@@](O)(C(=O)OC)[C@H](OC(C)=O)[C@]5(CC)C=CCN6CC[C@]43[C@@H]65)C2)C1 (some centres undefined) | -0.6% |
| CCc1nnc(NS(=O)(=O)c2ccc(NC(=O)c3cccc(OC(F)(F)C(F)F)c3)cc2)s1 | 13.1% (active) |
| O=S(=O)(Nc1ncccn1)c1ccc(NS(=O)(=O)c2cccc(Cl)c2Cl)cc1 | 3.83% |
| CC(=O)c1c(C)[nH]c(C(=O)N2CCN(S(=O)(=O)c3ccc(F)c(F)c3)CC2)c1C | 1.38% |
| COc1ccc(C(=O)Nc2ccc(S(=O)(=O)Nc3onc(C)c3C)cc2)cc1OC | 31.2% (active) |
| Cc1c(-c2cccc(Cl)c2)nc2ccccc2c1C(=O)OCC(=O)N(C)C1CCS(=O)(=O)C1 (centres undefined) | 22.5% (active) |
| CCCCN1C(=O)c2ccc(C(=O)Nc3ccc(S(=O)(=O)N(C)C)cc3)cc2C1=O | -10.2% |
| CCCCCCn1cc(C(=O)O)c(=O)c2cc(F)c(N3CCCCC3)cc21 | -1.05% |
| COC(=O)c1cc(C(=O)OCC(=O)Nc2cc(C)on2)cc([N+](=O)[O-])c1 | 19.2% |
| COc1cc(C(=O)N2CCN(C3CCC(C)CC3)CC2)cc(OC)c1OC (centres undefined) | -7.26% |
| CCC/C(C)=N\Nc1nc2c(c(=O)n(C)c(=O)n2C)n1C | -1.33% |
| N/C(=N\OC(=O)CCc1ccccc1)c1cccnc1 | 24.5% (active) |
| O=C(c1ccc(C(F)(F)F)cc1)C1CCCN(C(=O)c2csnn2)C1 (centres undefined) | 5.9% |
| COCc1c(C(=O)OCc2c(C)noc2C)oc2ccccc12 | -3.78% |
| COC(=O)c1ccc(CNC(=O)C2CCC(=O)N(Cc3ccccn3)C2)cc1 (centres undefined) | 13.8% (active) |
| Cc1cccc2cc3c(N)c(C(=O)N4CCCc5ccccc54)sc3nc12 | -7.18% |
| Cc1cc(C)c(S(=O)(=O)Nc2c(C)n(C)n(-c3ccccc3)c2=O)cc1[N+](=O)[O-] | -0.44% |
| COc1ccc(-c2oc3ncn(Cc4ccco4)c(=N)c3c2-c2ccc(OC)cc2)cc1 | -6.61% |

| Structure (SMILES) | activation |
| --- | --- |
| O=C1OCC2=C1C(c1ccccc1)CC(=O)N2c1cccc(F)c1 (centres undefined) | 11.7% |
| COc1cc2c(cc1OC)CN(C(C)C(=O)Nc1cccc(S(=O)(=O)N3CCOCC3)c1)CC2 (centres undefined) | 1.73% |
| CCOC(=O)c1ccc(S(=O)(=O)N(CCO)Cc2cc3cc(OC)c(OC)cc3[nH]c2=O)cc1 | -7.09% |
| COc1ccc2c(C)cc3nnnn3c2c1 | 5% |
| CC(=O)c1c(OCC(=O)N(C)C2CCCCC2)ccc2c(C)cc(=O)oc12 | 21.7% (active) |
| O=C(Nc1ccccc1-c1ccccc1)c1ccccc1[N+](=O)[O-] | -0.05% |
| O=C(Cn1nc(CNc2ccc(Cl)cc2)[n+]2c1CCCCC2)c1ccc(Cl)cc1 | -0.75% |
| CCN(CC)c1ccc(C(=O)OCC(=O)c2ccco2)cc1 | -1.72% |
| O=[N+]([O-])c1ccc(N2CCN(S(=O)(=O)c3ccc4ccccc4c3)CC2)cc1NCc1ccco1 | 14% |
| COc1ccc(CCNC(=O)CN2C(=O)CCSc3ccccc32)c(OC)c1 | 0.14% |
| COCCNc1nnc(SCC(=O)NNC(=O)c2ccco2)s1 | 2.78% |
| CCOC(=O)C1CCN(C(=O)/C=C/c2cc(OC)c(OC)c(OC)c2)CC1 | 0.77% |
| CN(C(=O)COC(=O)c1cc(-c2ccco2)nc2ccccc12)C1CCS(=O)(=O)C1 (centres undefined) | -1.7% |
| COCCn1c(SCC(=O)N2CCCCCC2)nc2c(c1=O)SCC2 | 28% (active) |
| COc1ccc(N2CC(C(=O)N[C@@H](C)C(=O)N3CCCCC3)CC2=O)cc1 (some centres undefined) | -1.42% |
| COc1ccc(NC(=O)C(C)SCc2ccccc2)cc1 (centres undefined) | 0.44% |
| CSc1ncccc1C(=O)Nc1cccc(S(=O)(=O)N2CCOCC2)c1 | 7.64% |
| Cn1c(SCC(=O)c2ccccc2)ncc(C(=O)Nc2ccc(F)cc2)c1=O | 21.6% (active) |
| CC(C)c1nc(CNC(=O)CC2C(=O)NCCN2Cc2cccc(F)c2F)cs1 (centres undefined) | -2.59% |
| COc1cccc(CN(C)CC(=O)Nc2sc3c(c2C#N)CCC3)c1 | -0.97% |

| Structure (SMILES) | activation |
| --- | --- |
| CCCc1cc(=O)[nH]c(SCC(=O)c2c(N)n(CC(C)C)c(=O)n(C)c2=O)n1 | 25.4% (active) |
| CCCn1nc(NS(=O)(=O)c2ccccc2)c2cc3cc(C)ccc3nc21 | 9.07% |
| COc1ccc(CCNC(=O)COC(=O)c2ccc[nH]c2=O)cc1 | 11.3% |
| Cc1cc(=O)oc2c(C)c(OCC(=O)NCCN3CCOCC3)ccc12 | -1.9% |
| Cc1noc(NS(=O)(=O)c2ccc(NC(=O)c3oc4ccc(F)cc4c3C)cc2)c1C | -0.81% |
| O=C(CCc1nc(-c2ccccc2)no1)Nc1cccc(C(=O)NC2CC2)c1 | 10.1% |
| CCCOc1ccc(C2=CSC3=NCCN23)cc1Cl | 15.8% (active) |
| Cc1ccc(-c2cc(C(=O)NCc3cn(C)nc3C)c3cc(Br)ccc3n2)cc1 | -8.1% |
| CCOC(=O)CNC(=O)CSc1ccc2nnc(-c3cccnc3)n2n1 | -1.25% |
| Cc1ccc(C(=O)NCC(=O)NCc2cc(=O)n(C)c(=O)n2C)cc1 | -0.97% |
| O=C(NCc1cccnc1)C12CC3CC(CC(C3)C1)C2 | -4.11% |
| O=C1CSc2ccc(S(=O)(=O)NCc3ccccc3)cc2N1 | 0.62% |
| CC(C)(C)N1CC(c2nc3ccccc3n2Cc2ccc(F)cc2)CC1=O (centres undefined) | -1.38% |
| CCNC(=O)CCc1nc(-c2ccc(C(C)(C)C)cc2)no1 | 1.74% |
| CCCCNC(=O)c1cn(CC)c2cc(N3CCN(C(=O)c4ccco4)CC3)c(F)cc2c1=O | 18% (active) |
| Cc1cc(OC(C)C(=O)Nc2ccc(S(=O)(=O)Nc3onc(C)c3C)cc2)cc(C)c1Cl (centres undefined) | -0.5% |
| COC(=O)c1ccccc1NC(=O)Cn1nc(C(F)(F)F)c2c1CCC2 | -1.81% |
| Cn1c(CCN2CCN(c3ccccn3)CC2)nc2cc(NS(=O)(=O)c3ccc(F)cc3)ccc21 | -13.9% |
| CC1=NN(C(=O)CCc2ccccc2O)C(O)(C(F)(F)F)C1 (centres undefined) | 5.29% |
